Experimental data reported in PubChem BioAssay AID588790 (National Center for Advancing Translational Sciences (NCATS), 2011).
About 85 (7%) of roughly 1,200 compounds were called active. Shown is part of a subset that was picked to be rich in actives. A number with no mark means an inactive call. Calls follow the shape of the full dose curve.

What follows are molecules tested against Beta-2 adrenergic receptor (Homo sapiens) (UniProt P07550) (assay: qHTS assay of beta-arrestin-biased ligands of beta2-adrenergic receptor: Hit Validation with GloSensor). Conditions: W9-Glo22F cells, GloSensor cAMP luminescence, beta2AR agonism; activation: at 46.1 µM (top of the series).
Description: The concept of biased agonism is an emerging concept of molecular pharmacology which proposes that seven transmembrane receptors (7TMRs) or G protein-coupled receptors (GPCRs), exist in multiple signaling conformations and complexes and that ligands (either agonists or antagonists) can induce signaling biased responses for distinct signal transduction cascades.
Furthermore, accumulating evidence over the last decade has drawn attention to a novel function of beta-arrestins as signal transducers that scaffold various signaling molecules upon activation of 7TMRs. […] This beta-arrestin-biased signaling presumably leads to distinct physiological outcomes from those by G protein activation.
Additionally, the active receptor conformations which […] on this beta-arrestin signaling are likely different from those activating G protein signaling
The goal of this screening project is to discover and optimize novel beta-arrestin-biased ligands for beta2-AR signaling. A luminescent cell-based assay for beta2-AR-mediated agonism, known as the Tango assay, has been validated in which ligand binding of a recombinant beta2-AR and subsequent recruitment of a recombinant beta-arrestin lead to the release of the transcriptional activator tTA, which upregulates transcription of a tTA-responsive luciferase gene. […] After compounds were identified in this primary screen, they were tested in a counter screen that used luminescence as measure through the GloSensor reagent.
NIH Molecular Libraries Probe Production Network [MLPCN]
NIH Chemical Genomics Center [NCGC]
PI: Bryan Roth (UNC) and Bob Lefkowitz (Duke)
2 uL of W9-Glo22F cells are dispensed into a white 1536-well plate. They are incubated overnight at 37 deg C at 5% CO2. 23 nL of compounds and controls are pinned into the wells. Then 2 uL of GloSensor is added and the plate is incubated for 10 min at room temperature.The plates are then read on the ViewLux for luminescence.
For activation in this document: 0% is about no effect.
Potency is read from the fitted curve at half-maximal effect.

Beta-2 adrenergic receptor (Homo sapiens), sequence (P07550 whole entry, looked up): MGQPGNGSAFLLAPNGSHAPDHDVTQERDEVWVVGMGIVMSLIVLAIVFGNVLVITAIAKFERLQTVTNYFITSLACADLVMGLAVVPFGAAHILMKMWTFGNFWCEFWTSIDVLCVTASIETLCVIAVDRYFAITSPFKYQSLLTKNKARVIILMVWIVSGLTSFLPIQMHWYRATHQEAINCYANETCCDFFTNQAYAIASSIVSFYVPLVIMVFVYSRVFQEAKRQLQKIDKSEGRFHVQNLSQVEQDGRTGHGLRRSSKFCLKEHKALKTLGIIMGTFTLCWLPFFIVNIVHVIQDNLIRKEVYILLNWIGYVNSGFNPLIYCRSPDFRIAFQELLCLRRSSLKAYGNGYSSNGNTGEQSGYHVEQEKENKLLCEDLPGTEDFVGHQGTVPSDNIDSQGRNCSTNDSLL

Row | Compound | activation [%] | Potency
1 | CCNC(=S)N/N=C(\C)c1cccc(C(F)(F)F)c1 | 2.48 | –
2 | CCCCCCCCN1C(=O)N(C)C(N(O)C(=O)NC)C1(C)C (stereo unspecified) | -2.17 | –
3 | CCOc1ccc(C(=O)Nc2ccccc2OC(F)F)cc1 | 0.153 | –
4 | Cn1c(-c2csc(-c3ccccc3)n2)n[nH]c1=S | – | 20.6 µM (active)
5 | Cc1ccc(CONC(=O)c2ccccc2Cl)cc1 | 0.306 | –
6 | CC/C(=N\NC(=S)NC(C)C)c1ccc(OC)c(OC)c1 | – | 23.1 µM (active)
7 | Cc1ccc(C)c(-n2c(SCC(=O)O)nc3sc4c(c3c2=O)CCCC4)c1 | – | 23.1 µM (active)
8 | CCNc1nc(NCC)nc(N(C)/N=C/c2ccco2)n1 | – | 20.6 µM (active)
9 | CC(=O)Nc1ccc(NC(=O)Cn2nc(C(=O)Nc3ccc(C)cc3)ccc2=O)cc1 | -1.16 | –
10 | COc1ccc(C(=O)C2CCCN(Cc3cnc(N4CCCC4)s3)C2)cc1OC (stereo unspecified) | -1.16 | –
11 | CC(=C/c1ccccc1)/C=N/n1c(C)n[nH]c1=S | – | 25.9 µM (active)
12 | CCOC(=O)C1=CN(Cc2cccc(-c3cccnc3)c2)S(=O)(=O)N(CC)C1C (stereo unspecified) | 0 | –
13 | S=c1[nH]c2cc(-c3ccccc3)ccc2o1 | 1.16 | –
14 | CCOC(=O)C1=C(C)N(c2ccc(C)cc2)C(=O)/C1=C\c1ccc(O)c(OC)c1 | – | 18.4 µM (active)
15 | O=C(CS(=O)(=O)c1ccccc1)Nc1nc2ccccc2s1 | -1.16 | –
16 | Cc1cc(N2Cc3ccccc3C2)ccc1C=O | 0.459 | –
17 | CCC(NC(C)C)C(O)c1ccc(O)c2[nH]c(=O)ccc12 (stereo unspecified) | – | 0.0058 µM (active)
18 | CCOC(=O)C1(O)CC(C)=NN1C(=O)c1cccc(Cl)c1 (stereo unspecified) | -1.16 | –
19 | CCCC(=O)NC(=S)Nc1ccc(Cl)cn1 | 2.48 | –

Row | Compound | activation [%] | Potency
20 | COc1cccc(N2CCN(C(=O)/C=C/c3ccco3)CC2)c1 | 0 | –
21 | COC(=O)COc1cccc2c(=O)n(CC(=O)Nc3ccc4c(c3)OCCO4)ccc12 | 0 | –
22 | CC1CN(C(=S)NC(=O)c2ccc([N+](=O)[O-])cc2)CC(C)O1 (stereo unspecified) | 0 | –
23 | S=c1nc(-c2ccccc2)[nH]c2ccc(Br)cc12 | 0 | –
24 | COc1ccccc1N=NC1C(=O)N(C(N)=S)N=C1C (stereo unspecified) | 8.6 | –
25 | CC1=NN(C(N)=S)C(=O)C1N=Nc1cccc(C)c1 (stereo unspecified) | 0.153 | –
26 | Cc1nc(SCC(=O)N2CCOCC2)c2c3c(sc2n1)CCC3 | 4.96 | –
27 | CCNC(=S)N/N=C/c1cccs1 | – | 5.8 µM (active)
28 | Cc1ccc(C(=O)N/C(=C\c2ccco2)C(=O)NCCc2c[nH]c3ccccc23)cc1 | 0 | –
29 | O=C(Oc1c(Cl)cc(Cl)c2cccnc12)c1ccco1 | -2.33 | –
30 | Cc1ccc2nc(C)c(C(=O)N/N=C/c3cccs3)n2c1 | 0 | –
31 | COCC(=O)Nc1c(C(=O)Nc2ccc3c(c2)OCCO3)oc2ccccc12 | -2.48 | –
32 | S=c1[nH]nc(-c2ccco2)n1/N=C/C(Cl)=C/c1ccccc1 | 2.48 | –
33 | NC(=S)Nc1nc2ccccc2s1 | 2.48 | –
34 | N=c1n(Cc2ccccc2)c2ccccc2n1Cc1ccccc1 | 0.153 | –
35 | C/C(=N\NC(=S)NC(C)C)c1ccco1 | 0 | –
36 | Cn1c(/C=C/c2ccc([N+](=O)[O-])o2)nc2ccccc2c1=O | 2.48 | –
37 | CNc1sc(C(=O)c2cccs2)c(N)c1-c1nc2ccccc2s1 | -1.16 | –
38 | CCc1n[nH]c(=S)n1/N=C/c1ccc(N(CC)CC)cc1 | -2.48 | –

Row | Compound | activation [%] | Potency
39 | C/C(=N/NC(=O)c1ccoc1C)c1ccc(NC(=O)C2CCCC2)cc1 | -1.16 | –
40 | COC(=O)c1c(NC(=O)CS(=O)(=O)c2ccccc2)sc(C)c1C | 0 | –
41 | COc1ccc(/C=C/c2ccc3cccc(O)c3n2)c(OC)c1OC | -1.01 | –
42 | C/C(=N\NC(=O)c1c[nH]c2ccccc12)c1ccc(C)s1 | 0.306 | –
43 | CC(C)C(=O)COc1c2occc2cc2ccc(=O)oc12 | – | 13 µM (active)
44 | O=C(NCc1ccco1)c1cccn2c(=O)c3c4c(sc3nc12)CCCC4 | 4.8 | –
45 | C=CC[n+]1c(-c2ccc(OC)c(OC)c2)csc1NNC(=O)Nc1ccccc1 | – | 10.3 µM (active)
46 | Oc1ccc(NCc2cccs2)cc1 | 1.16 | –
47 | O=C(O)CC1S/C(=N/N=C2CCCCC2)N(c2ccccc2)C1=O (stereo unspecified) | -1.16 | –
48 | CC1=C(C)/C(=N\OS(=O)(=O)c2ccc(C)cc2)C=CC1=O | 0 | –
49 | C/C(=N\NC(=S)NC1CCCCC1)c1ccc(O)cc1 | – | 6.51 µM (active)
50 | Cc1cc(-c2n[nH]c(=S)n2/N=C/C(Br)=C/c2ccccc2)n[nH]1 | 0 | –
51 | CCOC(=O)c1ccccc1NC1c2ccccc2C(=O)N1C1CCN(C(=O)OCC)CC1 (stereo unspecified) | -1.16 | –
52 | S=c1ccc2ccccc2[nH]1 | -1.16 | –
53 | Clc1ccccc1C1Nc2cccc3cccc(c23)N1 | 0 | –
54 | O=C(CSc1n[nH]c(=O)n1-c1cccnc1)N1CCOCC1 | -1.16 | –
55 | COc1cccc(/C=N/Nc2nc(-c3cccnc3)nc3ccccc23)c1 | -1.16 | –
56 | COc1cccc(NC(=S)NN=C2CCCCCC2)c1 | -1.01 | –
